In article PMC4552634, “A New Set of Chemical Starting Points with Plasmodium falciparum Transmission-Blocking Potential for Antimalarial Drug Discovery” (PLoS ONE, 2015):
The whole screen tested about 13,000 compounds, of which about 3,200 (25%) showed an effect of 50% or more. The list shows a part of the results.

tested on: P. falciparum stage V gametocytes; parameters: BacTiter-Glo ATP luminescence viability of purified stage V gametocytes in 384-well plates, per cent inhibition versus DMSO; conditions: 48 h, 5 µM; inhibitor

In order of rising “% Inhibition” value:
1. COc1ccc(C(=O)NCCCCN2CCC(c3ccc4c(c3OC)CCCC4)CC2)cc1-c1ccc(C(F)(F)F)cc1 [TCMDC-138700]  -81.5%
2. O=C(Cc1ccc[n+]([O-])c1)Nc1cccc(-c2cccc(-c3nc4cc(C(F)(F)F)ccc4[nH]3)c2)c1 [TCMDC-136990]  -75.57%
3. CC(CN(C)C)C(=O)Nc1ccc(-c2ccc(-c3nc4ccc(C(F)(F)F)cc4[nH]3)cc2)cc1 (centres unmarked) [TCMDC-137113]  -54.47%
4. CCCc1cc(=O)oc2cc(OC)c(C(=O)CC(C)C)c(OC)c12 [TCMDC-138262]  -48.84%
5. O=C(/C=C/c1ccc(F)cc1)NC1CCC(CCN2CCc3ccccc3CC2)CC1 (centres unmarked) [TCMDC-139451]  -36.35%
6. O=C(NCCCCN1CC=C(c2ccc3c(c2OCC2CC2)CCCC3)CC1)c1ccc(-c2ccc(C(F)(F)F)cc2)cc1 [TCMDC-138758]  -36.04%
7. N#Cc1cccc(-c2ccc(C(=O)Nc3ccc4c(c3)CCN(C3CCC3)CC4)cn2)c1 [TCMDC-135996]  -32.92%
8. O=C(/C=C/c1ccccc1Cl)Nc1ccc(Br)c(OCCN2CCN(CCN3CCOCC3)CC2)c1 [TCMDC-140958]  -23.86%
9. O=C(NCCN1CCCC1)c1cccc(-c2ccc(-c3nc4ccc(F)cc4[nH]3)cc2)c1 [TCMDC-132325]  -16.55%
10. N#Cc1ccc(N2CCN(Cc3ccc(-c4ccc(-c5nc6cc(C(F)(F)F)ccc6[nH]5)cc4)cc3)CC2)nc1.O=C(O)C(F)(F)F [TCMDC-133113]  -14.21%
11. Fc1ccc2[nH]c(-c3cccc(-c4ccc(CNCc5cnn(-c6ccccc6)n5)cc4)c3)nc2c1.O=C(O)C(F)(F)F [TCMDC-132973]  -12.58%
12. CC(=NNC(N)=O)C1=C(O)C(c2ccccc2)N(C2CCCCC2)C1=O (centres unmarked) [TCMDC-131672]  -9.176%
13. COc1ccc2cc(C(=O)Nc3ccc4c(c3)CCN(C3CCC3)CC4)ccc2c1 [TCMDC-136082]  -6.595%
14. OC(c1ccccc1)C1CN(CCc2ccccc2)CCC1(O)c1ccccc1 (centres unmarked) [TCMDC-131287]  -3.552%
15. CCNc1cc(C(=O)N[C@@H](Cc2ccccc2)[C@H](O)CNC2(CC(C)C)CC2)cc(N2CCCCS2(=O)=O)c1 [TCMDC-135258]  -2.163%
16. Cc1ccc(CCOCCCCCNCC(O)c2cc(Cl)c(N)c(Cl)c2)cc1 (centres unmarked) [TCMDC-132077]  0.6115%
17. O=C(Nc1ccc2c(c1)CCN(C1CCC1)CC2)c1ccc(-n2ccnc2)cn1 [TCMDC-135973]  3.666%
18. NC(N)=NN=CC(=O)Nc1ccc(Cl)c(C(F)(F)F)c1 [TCMDC-137561]  9.011%
19. CCOCc1cnc(C)nc1CNC(=O)c1c(C)[nH]c2ccc(C)cc12 [TCMDC-125780]  11.26%
20. Nc1c(Cl)cc(C(O)CNCCCCCOCCc2ccccc2)cc1C(F)(F)F (centres unmarked) [TCMDC-132081]  12.69%
21. Oc1cccc(-c2nc(-c3ccccc3)c(-c3ccc4oc5ccc(-c6[nH]c(-c7cccc(O)c7)nc6-c6ccccc6)cc5c4c3)[nH]2)c1 [TCMDC-124223]  14.59%
22. CC(=O)Nc1ccc(CN2CCN(C(c3ccc(F)cc3)c3ccc(F)cc3)CC2)cc1 [TCMDC-124045]  16.43%
23. Nc1c(Cl)cc(C(O)CNCCCCCCCCCc2ccccn2)cc1Cl (centres unmarked) [TCMDC-132100]  20.05%
24. CCOCCCNc1sc(S(=O)(=O)c2ccccc2)nc1S(=O)(=O)c1ccc(C)cc1 [TCMDC-124750]  20.27%
25. Nc1c(Cl)cc(C(O)CNCCCCCCOCCc2ccc(O)cc2)cc1Cl (centres unmarked) [TCMDC-132086]  21.31%
26. CN(C)C(=S)NN=Cc1cccc(O)c1O [TCMDC-137879]  23.09%
27. N#Cc1ccc(-n2cc(C(=O)Nc3ccc4c(c3)CCN(C3CCC3)CC4)c(C(F)(F)F)n2)cc1 [TCMDC-136080]  23.35%
28. Cc1cccc2nc(-c3cccc(-c4cccc(NC(=O)Cc5ccc[n+]([O-])c5)c4)c3)[nH]c12 [TCMDC-136992]  24.81%
29. Nc1c(Cl)cc(C(O)CNCCCCCOCCc2ccc3occc3c2)cc1Cl (centres unmarked) [TCMDC-132085]  27.47%
30. Oc1ccccc1CN1CCCC(COC(c2ccc(F)cc2)c2ccc(F)cc2)C1 (centres unmarked) [TCMDC-136037]  28.2%
31. CCN(CC)S(=O)(=O)c1ccc(CCOCCCCCNCC(O)c2cc(Cl)c(N)c(Cl)c2)s1 (centres unmarked) [TCMDC-132091]  31.84%
32. Cc1cc(C2CCN(CCCCNC(=O)c3ccc(-c4ccc(C(F)(F)F)cc4)cc3)CC2)c(C)cc1OCC#N [TCMDC-138799]  37.57%
33. O=C(Nc1ccc2c(c1)CCN(C1CCC1)CC2)c1cn(-c2ccccc2)nc1-c1ccccc1 [TCMDC-136083]  54.47%
34. Nc1c(Cl)cc(C(O)CNCCCCCCOCCc2ccc(CO)s2)cc1Cl (centres unmarked) [TCMDC-132092]  55.37%
35. Nc1c(Cl)cc(C(O)CNCCCCCOCCCc2ccc3ncccc3c2)cc1Cl (centres unmarked) [TCMDC-132087]  57.03%
36. O=C(NCCCCN1CCC(c2ccc3c(c2OCCCO)CCCC3)CC1)c1ccc(-c2ccc(C(F)(F)F)cc2)c(CO)c1 [TCMDC-138741]  72.16%
37. O=C(Nc1ccc2c(c1)CCN(C1CCC1)CC2)c1ccc(-c2cn3ccccc3n2)cc1 [TCMDC-135460]  75.27%
38. N#CCOc1c(C2CCN(CCCCNC(=O)c3ccc(-c4ccc(C(F)(F)F)cc4)cc3)CC2)ccc2c1CCCC2 [TCMDC-138769]  92.11%
39. O=C(NCCCCN1CCC(c2ccc3c(c2OCCOCCO)CCCC3)CC1)c1ccc(-c2ccc(C(F)(F)F)cc2)cc1 [TCMDC-138762]  96.11%
40. O=C(NCCCCN1CCC(c2ccc3c(c2OCCN2CCCC2=O)CCCC3)CC1)c1ccc(-c2ccc(C(F)(F)F)cc2)cc1 [TCMDC-138773]  108.1%
41. Nc1c(Cl)cc(C(O)CNCCCCCOCCCc2ccc(O)c3ncccc23)cc1Cl (centres unmarked) [TCMDC-132088]  115.2%
